# From PubChem
# An excerpt weighted towards active compounds, which were near 2.9% of everything screened.
# D3 antag: blocks the human D3 dopamine receptor. P35462. actives 2.5% (n = 360,000). max response, negative = inhibition, %. D3R cells, DiscoveRx beta-arrestin luminescence, antagonist mode; active compounds read low; in the data active = max response below about -50%; inconclusive = no clear call, values can overlap the other calls; also: % is scaled to controls: 0 for no effect and ±100 for the full control effect
#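 Cells plated overnight at 1500 cells/well, then exposed to library compounds with dopamine controls for 90 minutes at 37 degrees C. DiscoveRx reagent added for 30–60 minutes at room temperature; luminescence read, quantitative HTS format.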
# B2AR arrestin: beta2AR (human) beta-arrestin recruitment activity. P07550. beta-arrestin recruitment to beta2AR, cell-based reporter. Potency, µM (titrated, usually from 46.1 µM), without a hit: top-dose activation, hits mostly activators. actives 0.02% (n = 330,000);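 also: potency is read from the fitted curve at half-maximal effect; 0% = DMSO controls and full agonism = EC100 isoproterenol or metaproterenol; nearly all actives have a fitted effect of over 65% in size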
# Target sequence (P07550 whole entry, looked up): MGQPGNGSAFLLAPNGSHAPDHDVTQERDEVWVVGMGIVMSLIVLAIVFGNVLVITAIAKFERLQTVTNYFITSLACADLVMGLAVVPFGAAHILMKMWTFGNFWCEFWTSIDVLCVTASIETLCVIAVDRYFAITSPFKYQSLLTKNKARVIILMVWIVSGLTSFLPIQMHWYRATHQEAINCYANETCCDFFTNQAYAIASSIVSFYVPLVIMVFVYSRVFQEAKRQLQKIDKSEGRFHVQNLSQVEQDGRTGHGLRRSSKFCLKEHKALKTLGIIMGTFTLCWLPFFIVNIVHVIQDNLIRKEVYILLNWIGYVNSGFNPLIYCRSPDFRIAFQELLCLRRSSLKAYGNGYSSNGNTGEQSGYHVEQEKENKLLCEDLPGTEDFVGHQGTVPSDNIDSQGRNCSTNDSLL
# Integrin act MD: activates integrin-mediated alleviation for muscular dystrophy | alpha7betagal myoblasts, beta-gal FDG fluorescence, 48 h | Potency, µM (doses to about 38.3 µM), for the others: top-dose activation, hits mostly activators | actives 0.064% (n = 350,000);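 also: potency is read from the fitted curve at half-maximal effect; 100% = response of the positive control SU9516; nearly all actives have a fitted effect of over 60% in size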
#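 alpha7betagal+/- myoblasts (passage 13, 250/well) treated 48 h at 37C with compounds at 1:260 dilution of DMSO stock. Lysed, then beta-galactosidase activity read as FDG fluorescence (ex 480/em 540) after 30 min, with pre-read for autofluorescence.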
# IDH1 R132H inh: blocks human mutant IDH1 R132H enzyme; Potency, µM (titrated, usually from 76.6 µM), without a hit: top-dose activity change, negative = inhibition, usual class: inhibitors; actives 0.093% (n = 390,000); IDH1-R132H enzyme, NADPH consumption, diaphorase/resazurin fluorescence; also: potency is read from the fitted curve at half-maximal effect; % is scaled to controls: 0 for no effect and ±100 for the full control effect; nearly all actives have a fitted effect of over 65% in size
#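 IDH1-R132H (0.5 ug/mL) preincubated 30 min with compound, then NADPH (0.016 mM) and alpha-KG (2 mM) added; 80 min at RT, pH 7.5. Remaining NADPH coupled via diaphorase/resazurin to fluorescence (540/590 nm); concentration-response curves normalized to no-enzyme control.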
# DRD3 agonist: D3 dopamine receptor (human) agonism; D3R DiscoveRx beta-arrestin cells, luminescence, 90 min; P35462; max activation, %; actives 0.58% (n = 410,000); in the data active = max activation above about 30%; also: 0% is about no effect
#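 Agonist mode: compounds and dopamine controls were applied to plated cells for 90 min at 37 degrees C after an overnight attachment at 1500 cells/well. Luminescent read-out followed 30 - 60 minutes at room temperature with DiscoveRx detection reagent.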
# * marks the source's active call; other numbers are inactive results; ? = inconclusive; . = no result given; ! = a repeat was not active; [ ] = another dose, or the depositor's remark. Unless noted, calls follow the shape of the dose curve; as a rule, active = well fitted curve in the direction sought with a large enough effect; inconclusive = small, poorly fitted or top-dose-only effect, or another doubt; inactive = no such curve, though single readings can be large; an effect the other way counts as inactive or inconclusive.
SMILES,D3 antag,B2AR arrestin,Integrin act MD,IDH1 R132H inh,DRD3 agonist
CNC[C@H](O)c1cccc(O)c1,-14,.,.,17%,45*!
CCN(CC)S(=O)(=O)c1cc(OC)ccc1N=Nc1ccc(O)c2ncccc12,-108*,-1%,-41%,11%,-7
CN(Cc1ccccc1)c1cc(Cl)nc(N)n1,-10,0%,-36%,9%,38*
CC(=O)N1CCOc2cc(S(=O)(=O)N(C)Cc3ccccc3)c(Cl)cc21,.,.,.,-1%,-11
CCN(CC)CCSc1nc2ccccc2n1Cc1ccccc1,-54*,-1%,-32%,-1%,-17
CCc1c(C)c2ccc(OCC(=O)N(C)C)c(C)c2oc1=O,21,0%,-5%,7%,12
CC(C)OC(=O)c1c(NS(=O)(=O)c2ccccc2)sc2c1CCCC2,-89*,0%,-53%,-1%,-2
Cc1noc(C)c1COc1ccc(C(=O)Nc2ccccc2)cc1,-55*,0%,19%,12%,2
O=C(CCc1nc(-c2ccccc2F)no1)Nc1cccc(C(F)(F)F)c1,.,.,.,22%,-6
O=S(=O)(Nn1c(O)c(C=C2N=c3ccccc3=N2)sc1=S)c1ccccc1,-20,0%,-10%,-5%,-5
O=C(NN1C(=O)NC2(CCCCC2)C1=O)c1ccc(-c2ccc([N+](=O)[O-])cc2)o1,1,-1%,23%,0%,1
COc1ccccc1CN1C(=O)CN(C2CCCCCC2)C(=O)C1c1ccc(C)cc1 (configuration not stated),.,.,.,3%,-12
Cc1ccc(OCCn2c(Br)nc3c2c(=O)n(C)c(=O)n3C)cc1,15,-1%,4%,8%,35*
O=C1/C(=C/c2ccccn2)COc2ccccc21,9,0%,?,3%,-5
Cc1ccc(S(=O)(=O)c2nc(-c3ccccc3Cl)oc2N2CCN(C)CC2)cc1,-55*,-1%,0%,1%,-17
CC(=O)N1c2ccc(S(=O)(=O)N3CCC(C(=O)NC4CCC(C)CC4)CC3)cc2CC1C (configuration not stated),2,5%,21%,-8%,30*
COc1ccc([C@H]2CC(=O)C=C(c3ccc(F)cc3OCc3ccccc3)C2)cc1OC,116,-1%,-27%,2%[38.3 µM],73*
Cn1cnc(S(=O)(=O)N2CCCCC2c2cc(C(=O)Nc3cccc(C#N)c3)no2)c1 (configuration not stated),-80*,.,.,.,-22
COc1ccc(/C=N/NC(=O)c2ccccc2)cc1CN1CCN(c2ccc(F)cc2)CC1,-17,-1%,2%,-2%,-18
COc1ccc(C(=O)N2CCCCC2CCN2CCCCC2)cc1 (configuration not stated),.,.,.,0%,-3
COC(=O)c1c(NC(=O)c2ccc(C)cc2)sc(Cc2ccccc2)c1C,-65*,0%,-17%,14%,-1
c1ccc(COc2cccc(CN3CCN(c4ccccn4)CC3)c2)cc1,-28,.,-2%,9%,39*
CCOc1ccc(S(=O)(=O)NCCc2csc(-c3ccc(Cl)cc3)n2)cc1,.,.,.,-8%,6
O=C(c1ccc2c(c1)N(Cc1cccc(Cl)c1)C(=O)c1ccccc1S2=O)N1CCC(Cc2ccccc2)CC1 (configuration not stated),.,.,.,11%,5
CC1CCN(CCCNC(=O)c2cc3c(=O)n(C)c4ccccc4c3n2C)CC1,-83*,0%,?,-3%,-16
SMILES,D3 antag,B2AR arrestin,Integrin act MD,IDH1 R132H inh,DRD3 agonist
Cc1ccc(CNC(=O)c2ccc(N3Cc4ccccc4Oc4ncccc43)s2)cc1,.,.,.,.,3
CCn1c(C(=O)NCc2cc(Br)ccc2OC)cc2oc3ccccc3c21,.,.,.,.,5
Cc1cc(C)cc(-n2c(SCC(=O)NCc3ccco3)nc3c([nH]c4ccccc43)c2=O)c1,.,.,.,-3%,0
Cc1nn(C(=O)COc2ccccc2)c(C)c1Sc1ccccc1,.,.,.,.,-2
NS(=O)(=O)c1ccc(CCNC(=O)COC(=O)c2nc(Cl)ccc2Cl)cc1,11,0%,-1%,9%,-12
CC(=O)Nc1ccc(S(=O)(=O)NCC2CCC(C(=O)NCCc3ccc(C)cc3)CC2)cc1 (configuration not stated),.,.,.,-19%,-1
Nc1ccc(N2CCN(CCCCN3C(=O)C4CCCN4C3=O)CC2)cc1 (configuration not stated),-16,-1%,-14%,16%,-4
COc1ccc(OC)c(NC(=O)C2CCN(Cc3cnn(-c4ccccc4)c3-n3cccc3)CC2)c1,-65*,0%,-48%,3%,-10
CCCOc1ccc(CNC(=O)CCCN2C(=O)CSc3c2c(C)nn3-c2ccccc2)cc1,.,.,.,11%,-3
O=C(NC1CC2CCCC(C1)N2Cc1ccccc1)c1cccc(Cl)c1 (configuration not stated),-76*,0%,-12%,7%,-11
CCCCNCCCOc1ccc(C)cc1Br,-67*,-1%,-63%,4%,0
COc1cc2nc(NCc3ccccc3)n3nc(-c4ccccc4)nc3c2cc1OC,.,.,.,-4%,-8
Fc1ccccc1N1CCN(c2nnc(C(F)(F)F)c3nnn(Cc4ccccc4)c23)CC1,.,.,.,-13%,3
Cc1ccc(Nc2cc(C)nc3ncnn23)cc1,-12,0%,5%,-7%,-7
CCC(CC)C(=O)OCc1cc(=O)n2nc(C3CC3)sc2n1,.,.,.,16%,45*
Cc1ccccc1NC(=S)NNc1ncc(C(F)(F)F)cc1Cl,-93*,0%,3%,-4%,-16
COc1ccccc1C(=O)Nc1ccccc1OCc1cc(=O)n2ccccc2n1,.,.,.,21%,5
Cc1ccsc1CN(C(=O)COc1cccc(C)c1C)C1CCS(=O)(=O)C1 (configuration not stated),.,.,.,.,-4
CCCNC(=O)N(C)C[C@H]1Oc2cc(Br)ccc2S(=O)(=O)N([C@@H](C)CO)C[C@@H]1C,17,.,22%,3%,1
COc1cccc(CN2CCC(N(CCc3ccccc3)Cc3ccccc3)CC2)c1OC,-85*,5%,-59%,11%,-11
